# From PubChem BioAssay (EPA / NIEHS)
# Active and inactive are the calls of the source. How the source made its calls: active means hit-call score of the fitted dose curve at least 0.9, where 1 is the maximum; inactive means score below 0.9.
# How the values were obtained:
# Conditions in all cases: mRNA level, 48 h; actives raise or lower the signal
# [1] = read-out: Tumor necrosis factor receptor superfamily member 6 (Homo sapiens) (UniProt P25445); experiment: LTEA_HepaRG_FAS: Life Technologies and Expression Analysis (LTEA) Assay for Fas cell surface death receptor (FAS) using HepaRG (AID 2283447)
# Procedure, shortened: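 Differentiated human HepaRG cells, pre-cultured 48 h, were exposed in duplicate for 48 h to 8-point half-log concentrations (top 100 uM, 0.5% DMSO) in serum-free induction medium; FAS mRNA measured by qRT-PCR, normalized to ACTB/GAPDH/POLR2A, bidirectional fit versus DMSO.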
# [2] = read-out: Fatty acid synthase (Homo sapiens) (UniProt P49327); experiment: LTEA_HepaRG_FASN: Life Technologies and Expression Analysis (LTEA) Assay for Fatty Acid Synthase (FASN) using HepaRG (AID 2283448)
# Procedure, shortened: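 FASN expression changes, up or down relative to 0.5% DMSO, were measured by qRT-PCR in human HepaRG cells after 48 h treatment with chemicals at eight concentrations (half-log steps from 100 uM).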
# [3] = read-out: Cyclin D2 (CCND2), CCND2 (gene 894); experiment: LTEA_HepaRG_CCND2: Life Technologies and Expression Analysis (LTEA) Assay for Cyclin D2 (CCND2) using HepaRG (AID 2283449);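 further: CCND2 transcript measured by TaqMan qRT-PCR and normalised to three housekeeping genes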
# Procedure, shortened: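 Differentiated human HepaRG cells were exposed for 48 h in serum-free induction medium to eight half-log concentrations topping at 100 uM (0.5% DMSO vehicle). CCND2 mRNA was quantified by TaqMan qRT-PCR, normalised to ACTB, GAPDH and POLR2A, and fitted bidirectionally against DMSO.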
# [4] = read-out: Cyclin Dependent Kinase Inhibitor 1A (CDKN1A), CDKN1A (gene 1026); experiment: LTEA_HepaRG_CDKN1A: Life Technologies and Expression Analysis (LTEA) Assay for Cyclin Dependent Kinase Inhibitor 1A (CDKN1A) using HepaRG (AID 2283450)
# Procedure, shortened: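 Differentiated human HepaRG cells, pre-cultured 48 h, were exposed in duplicate for 48 h in serum-free induction medium to eight half-log concentrations up to 100 uM (0.5% DMSO). CDKN1A mRNA was measured by qRT-PCR, normalized to ACTB/GAPDH/POLR2A, bidirectionally fitted versus DMSO.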
# [5] = read-out: Cyclin D1 (CCND1), CCND1 (gene 595); experiment: LTEA_HepaRG_CCND1: Life Technologies and Expression Analysis (LTEA) Assay for Cyclin D1 (CCND1) using HepaRG (AID 2283451);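 on AC50: TaqMan qRT-PCR transcript level normalised to ACTB GAPDH and POLR2A housekeeping genes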
# Procedure, shortened: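 Differentiated human HepaRG cells in serum-free induction medium were exposed 48 h to eight half-log concentrations up to 100 uM in 0.5% DMSO; mRNA quantified by TaqMan qRT-PCR, normalized to ACTB, GAPDH, POLR2A, fitted bidirectionally versus DMSO.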
# [6] = read-out: catalase (CAT), CAT (gene 847); experiment: LTEA_HepaRG_CAT: Life Technologies and Expression Analysis (LTEA) Assay for catalase (CAT) using HepaRG (AID 2283452);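 on AC50: TaqMan qRT-PCR signal normalized to ACTB GAPDH and POLR2A housekeeping genes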
# Procedure, shortened: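 Differentiated HepaRG cells in serum-free induction medium were dosed 48 h in duplicate, eight half-log concentrations from 100 uM in 0.5% DMSO. Transcript measured by TaqMan qRT-PCR, normalised to ACTB/GAPDH/POLR2A, fitted bidirectionally against DMSO.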
# [7] = read-out: flavin-containing dimethylaniline monooxygenases 3 (FMO3), FMO3 (gene 2328); experiment: LTEA_HepaRG_FMO3: Life Technologies and Expression Analysis (LTEA) Assay for flavin-containing dimethylaniline monooxygenases 3 (FMO3) using HepaRG (AID 2283453)
# Procedure, shortened: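 Differentiated HepaRG cells in serum-free induction medium, exposed 48 h in duplicate to 8 half-log concentrations up to 100 uM in 0.5% DMSO. FMO3 mRNA by qRT-PCR, normalized to ACTB, GAPDH, POLR2A; bidirectional fit vs DMSO.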
# [8] = read-out: CFLAR gene, CFLAR (gene 8837); experiment: LTEA_HepaRG_CFLAR: Life Technologies and Expression Analysis (LTEA) Assay for CFLAR gene using HepaRG (AID 2283455)
# Procedure, shortened: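 HepaRG cells were plated for 48 h, switched to serum-free induction medium, then exposed in duplicate for 48 h to 8 concentrations (top 100 uM, half-log steps, 0.5% DMSO). CFLAR mRNA was measured by qRT-PCR, normalized to ACTB, GAPDH and POLR2A.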
# [9] = read-out: Forkhead box O1 (FOXO1), FOXO1 (gene 2308); experiment: LTEA_HepaRG_FOXO1: Life Technologies and Expression Analysis (LTEA) Assay for Forkhead box O1 (FOXO1) using HepaRG (AID 2283456)
# Procedure, shortened: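 Differentiated human HepaRG cells in serum-free induction medium were exposed in duplicate for 48 h to eight half-log concentrations (top 100 uM, 0.5% DMSO). FOXO1 mRNA was measured by TaqMan qRT-PCR, normalised to ACTB, GAPDH and POLR2A, and fitted bidirectionally against DMSO.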
# [10] = read-out: growth arrest and DNA damage 45 (GADD45A), GADD45A (gene 1647); experiment: LTEA_HepaRG_GADD45A: Life Technologies and Expression Analysis (LTEA) Assay for growth arrest and DNA damage 45 (GADD45A) using HepaRG (AID 2283458)
# Procedure, shortened: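 Cells plated and cultured 48 h, switched to serum-free induction medium, then dosed for 48 h (100 uM top, half-log dilutions, 0.5% DMSO). RNA was isolated and transcript measured by Fluidigm qRT-PCR.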
# [11] = read-out: Forkhead box O3 (FOXO3), FOXO3 (gene 2309); experiment: LTEA_HepaRG_FOXO3: Life Technologies and Expression Analysis (LTEA) Assay for Forkhead box O3 (FOXO3) using HepaRG (AID 2283459)
# Procedure, shortened: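 Differentiated human HepaRG cells in serum-free induction medium were exposed in duplicate for 48 h to eight half-log concentrations up to 100 uM in 0.5% DMSO. FOXO3 mRNA was quantified by qRT-PCR, normalized to ACTB, GAPDH and POLR2A, with bidirectional fitting versus DMSO.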
# [12] = read-out: ABC Transporter (ABCB1), ABCB1 (gene 5243); experiment: LTEA_HepaRG_ABCB1: Life Technologies and Expression Analysis (LTEA) Assay for ABC Transporter (ABCB1) using HepaRG (AID 2283460)
# Procedure, shortened: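 Differentiated human HepaRG cells, plated 48 h then switched to serum-free induction medium, were exposed in duplicate to eight half-log concentrations up to 100 uM in 0.5% DMSO for 48 h. ABCB1 mRNA was measured by TaqMan qRT-PCR, normalized to ACTB/GAPDH/POLR2A.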
# [13] = read-out: ABC Transporter (ABCB11), ABCB11 (gene 8647); experiment: LTEA_HepaRG_ABCB11: Life Technologies and Expression Analysis (LTEA) Assay for ABC Transporter (ABCB11) using HepaRG (AID 2283463)
# Procedure, shortened: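 Differentiated human HepaRG cells were exposed for 48 h in serum-free induction medium to eight half-log concentrations up to 100 uM in 0.5% DMSO. ABCB11 mRNA was quantified by qRT-PCR, normalized to ACTB, GAPDH and POLR2A, and fitted bidirectionally versus DMSO.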
# [14] = read-out: ABC Transporter (ABCC2), ABCC2 (gene 1244); experiment: LTEA_HepaRG_ABCC2: Life Technologies and Expression Analysis (LTEA) Assay for ABC Transporter (ABCC2) using HepaRG (AID 2283464)
# Procedure, shortened: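 HepaRG cells were plated 48 h, switched to serum-free induction medium, then exposed in duplicate for 48 h to 8 concentrations (top 100 uM, half-log steps, 0.5% DMSO). ABCC2 mRNA was measured by qRT-PCR normalized to ACTB/GAPDH/POLR2A; bidirectional fitting versus DMSO.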
# [15] = read-out: Broad substrate specificity ATP-binding cassette transporter ABCG2 (Homo sapiens) (UniProt Q9UNQ0); experiment: LTEA_HepaRG_ABCG2: Life Technologies and Expression Analysis (LTEA) Assay for ABC Transporter (ABCG2) using HepaRG (AID 2283465)
# Procedure, shortened: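 Differentiated HepaRG cells in serum-free induction medium were exposed for 48 h, in duplicate, to eight half-log concentrations up to 100 uM in 0.5% DMSO. ABCG2 mRNA was measured by TaqMan qRT-PCR, normalized to ACTB, GAPDH and POLR2A, and fitted bidirectionally versus DMSO.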
# [16] = read-out: growth arrest and DNA damage 45 (GADD45B), GADD45B (gene 4616); experiment: LTEA_HepaRG_GADD45B: Life Technologies and Expression Analysis (LTEA) Assay for growth arrest and DNA damage 45 (GADD45B) using HepaRG (AID 2283461)
# Procedure, shortened: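 Differentiated HepaRG cells, plated 48 h then switched to serum-free induction medium, were exposed 48 h in duplicate to eight half-log concentrations from 100 uM in 0.5% DMSO; mRNA quantified by qRT-PCR, normalized to ACTB/GAPDH/POLR2A, bidirectional fit versus DMSO.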
# [17] = read-out: Cytochrome P450 (CYP1A1), CYP1A1 (gene 1543); experiment: LTEA_HepaRG_CYP1A1: Life Technologies and Expression Analysis (LTEA) Assay for Cytochrome P450 (CYP1A1) using HepaRG (AID 2283454)
# Procedure, shortened: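 Differentiated HepaRG cells in serum-free induction medium were exposed in duplicate for 48 h to eight half-log concentrations up to 100 uM in 0.5% DMSO. CYP1A1 mRNA was quantified by TaqMan qRT-PCR, normalized to ACTB, GAPDH and POLR2A.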
# [18] = read-out: ABC Transporter (ABCC3), ABCC3 (gene 8714); experiment: LTEA_HepaRG_ABCC3: Life Technologies and Expression Analysis (LTEA) Assay for ABC Transporter (ABCC3) using HepaRG (AID 2283462)
# Procedure, shortened: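 HepaRG cells in serum-free induction medium were exposed for 48 h in duplicate to 8-point half-log concentrations topping at 100 uM in 0.5% DMSO. ABCC3 mRNA was measured by qRT-PCR normalized to ACTB, GAPDH and POLR2A, with bidirectional fitting versus DMSO.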
# Sequence of Fatty acid synthase (Homo sapiens) (P49327 whole entry, looked up): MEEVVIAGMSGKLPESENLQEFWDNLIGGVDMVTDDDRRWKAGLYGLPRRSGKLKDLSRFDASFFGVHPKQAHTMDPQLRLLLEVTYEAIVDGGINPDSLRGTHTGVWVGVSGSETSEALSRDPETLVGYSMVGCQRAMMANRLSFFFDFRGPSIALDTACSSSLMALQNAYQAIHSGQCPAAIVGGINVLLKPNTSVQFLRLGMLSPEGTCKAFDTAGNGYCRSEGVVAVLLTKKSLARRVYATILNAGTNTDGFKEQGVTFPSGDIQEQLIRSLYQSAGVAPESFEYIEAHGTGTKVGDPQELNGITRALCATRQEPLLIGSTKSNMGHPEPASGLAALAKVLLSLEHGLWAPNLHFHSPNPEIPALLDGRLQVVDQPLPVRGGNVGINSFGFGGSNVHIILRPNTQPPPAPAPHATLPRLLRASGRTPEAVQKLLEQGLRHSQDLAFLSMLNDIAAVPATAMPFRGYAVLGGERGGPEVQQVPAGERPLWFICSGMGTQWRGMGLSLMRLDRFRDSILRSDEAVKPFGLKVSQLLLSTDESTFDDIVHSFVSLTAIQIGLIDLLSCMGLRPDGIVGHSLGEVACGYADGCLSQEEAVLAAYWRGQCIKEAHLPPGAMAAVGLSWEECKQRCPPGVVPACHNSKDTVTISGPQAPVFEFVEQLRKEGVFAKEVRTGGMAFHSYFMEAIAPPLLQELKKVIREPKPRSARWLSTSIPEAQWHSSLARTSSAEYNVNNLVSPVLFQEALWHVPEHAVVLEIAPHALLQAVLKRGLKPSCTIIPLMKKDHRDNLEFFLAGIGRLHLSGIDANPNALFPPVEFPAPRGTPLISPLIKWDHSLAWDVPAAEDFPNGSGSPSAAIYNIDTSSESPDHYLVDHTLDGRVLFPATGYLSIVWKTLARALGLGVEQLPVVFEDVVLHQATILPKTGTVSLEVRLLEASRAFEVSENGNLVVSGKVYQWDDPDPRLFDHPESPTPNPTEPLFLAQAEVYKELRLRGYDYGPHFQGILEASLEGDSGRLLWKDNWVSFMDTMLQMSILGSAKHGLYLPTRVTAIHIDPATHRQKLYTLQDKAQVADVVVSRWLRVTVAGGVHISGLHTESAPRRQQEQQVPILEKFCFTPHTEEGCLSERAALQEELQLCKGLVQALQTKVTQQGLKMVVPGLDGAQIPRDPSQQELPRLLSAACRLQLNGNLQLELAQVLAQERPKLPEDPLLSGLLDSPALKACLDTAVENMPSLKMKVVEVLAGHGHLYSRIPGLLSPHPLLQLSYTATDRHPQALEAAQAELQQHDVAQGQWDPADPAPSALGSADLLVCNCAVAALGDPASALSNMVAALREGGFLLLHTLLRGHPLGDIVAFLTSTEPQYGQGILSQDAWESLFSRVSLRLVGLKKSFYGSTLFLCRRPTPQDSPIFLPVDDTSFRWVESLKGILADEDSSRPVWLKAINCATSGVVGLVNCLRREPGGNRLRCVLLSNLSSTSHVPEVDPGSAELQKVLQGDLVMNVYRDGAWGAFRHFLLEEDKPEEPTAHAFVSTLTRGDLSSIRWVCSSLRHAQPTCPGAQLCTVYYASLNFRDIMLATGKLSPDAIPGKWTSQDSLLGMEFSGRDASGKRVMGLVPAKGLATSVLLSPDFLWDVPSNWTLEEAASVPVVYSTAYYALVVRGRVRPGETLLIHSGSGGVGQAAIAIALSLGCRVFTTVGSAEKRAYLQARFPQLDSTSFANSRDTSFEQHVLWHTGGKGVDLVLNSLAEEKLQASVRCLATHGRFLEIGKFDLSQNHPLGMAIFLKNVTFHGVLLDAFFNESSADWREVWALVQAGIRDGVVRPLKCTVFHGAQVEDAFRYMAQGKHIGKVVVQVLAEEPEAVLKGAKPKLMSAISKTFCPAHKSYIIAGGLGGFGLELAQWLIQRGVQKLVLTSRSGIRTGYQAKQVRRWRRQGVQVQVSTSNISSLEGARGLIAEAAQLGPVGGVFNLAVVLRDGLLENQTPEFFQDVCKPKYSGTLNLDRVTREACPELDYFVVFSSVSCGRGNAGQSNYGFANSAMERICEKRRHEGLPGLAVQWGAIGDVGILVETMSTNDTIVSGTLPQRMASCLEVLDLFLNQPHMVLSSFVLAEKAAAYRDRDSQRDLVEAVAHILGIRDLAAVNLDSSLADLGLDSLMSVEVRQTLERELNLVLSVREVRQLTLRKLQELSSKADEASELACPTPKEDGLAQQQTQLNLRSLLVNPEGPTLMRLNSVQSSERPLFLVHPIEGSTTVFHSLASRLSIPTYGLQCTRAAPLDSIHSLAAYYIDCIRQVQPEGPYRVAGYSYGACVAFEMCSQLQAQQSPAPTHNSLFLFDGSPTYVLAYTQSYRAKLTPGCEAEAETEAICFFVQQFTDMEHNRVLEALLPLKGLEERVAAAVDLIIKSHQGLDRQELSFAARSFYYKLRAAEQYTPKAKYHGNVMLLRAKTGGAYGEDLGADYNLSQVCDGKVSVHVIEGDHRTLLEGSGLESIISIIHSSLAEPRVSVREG
# Sequence of Broad substrate specificity ATP-binding cassette transporter ABCG2 (Homo sapiens) (Q9UNQ0 whole entry, looked up): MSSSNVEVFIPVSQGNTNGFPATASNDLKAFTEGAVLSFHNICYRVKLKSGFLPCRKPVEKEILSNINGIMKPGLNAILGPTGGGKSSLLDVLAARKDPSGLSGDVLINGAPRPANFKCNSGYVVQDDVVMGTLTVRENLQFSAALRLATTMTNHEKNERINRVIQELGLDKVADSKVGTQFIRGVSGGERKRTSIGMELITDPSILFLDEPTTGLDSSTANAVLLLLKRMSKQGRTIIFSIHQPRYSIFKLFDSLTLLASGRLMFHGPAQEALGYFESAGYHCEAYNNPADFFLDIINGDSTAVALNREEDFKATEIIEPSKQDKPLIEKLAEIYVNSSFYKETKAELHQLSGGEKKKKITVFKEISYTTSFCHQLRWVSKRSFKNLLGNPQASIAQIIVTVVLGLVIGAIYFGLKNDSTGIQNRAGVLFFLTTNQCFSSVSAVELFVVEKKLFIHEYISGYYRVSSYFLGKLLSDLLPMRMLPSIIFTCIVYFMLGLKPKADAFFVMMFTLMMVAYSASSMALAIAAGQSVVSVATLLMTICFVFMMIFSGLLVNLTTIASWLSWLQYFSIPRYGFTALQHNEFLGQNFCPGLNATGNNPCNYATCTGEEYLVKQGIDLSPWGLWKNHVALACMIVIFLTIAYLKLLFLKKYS
compound,measurement,setting,value
CC[C@H](C)[C@H]1O[C@]2(C=C[C@@H]1C)C[C@@H]1C[C@@H](C/C=C(\C)[C@@H](O[C@H]3C[C@H](OC)[C@@H](O[C@H]4C[C@H](OC)[C@@H](NC)[C@H](C)O4)[C@H](C)O3)[C@@H](C)/C=C/C=C3\CO[C@@H]4[C@H](O)C(C)=C[C@@H](C(=O)O1)[C@]34O)O2,outcome,[1],inactive
same,AC50,[2],16.4 µM (active)
same,outcome,[3],inactive
same,outcome,[4],inactive
same,AC50,[5],87.5 µM (active)
same,AC50,[6],12.7 µM (active)
same,AC50,[7],15.5 µM (active)
same,AC50,[8],16.9 µM (active)
same,AC50,[9],27.9 µM (active)
same,outcome,[10],inactive
same,outcome,[11],inactive
same,AC50,[12],23 µM (active)
same,AC50,[13],39.6 µM (active)
same,AC50,[14],13.3 µM (active)
same,AC50,[15],14.4 µM (active)
CC(C)[C@H](C(=O)O[C@H](C#N)c1cccc(Oc2ccccc2)c1)c1ccc(Cl)cc1,outcome,[1],inactive
same,outcome,[2],inactive
same,outcome,[3],inactive
same,outcome,[4],inactive
same,outcome,[5],inactive
same,outcome,[6],inactive
same,outcome,[7],inactive
same,outcome,[8],inactive
same,outcome,[9],inactive
same,outcome,[10],inactive
same,outcome,[11],inactive
same,AC50,[12],23.2 µM (active)
same,outcome,[16],inactive
same,outcome,[13],inactive
same,AC50,[14],50 µM (active)
same,AC50,[15],37 µM (active)
CCOP(=S)(Oc1cnc(C(C)(C)C)nc1)OC(C)C (stereo not drawn),outcome,[1],inactive
same,AC50,[2],82.4 µM (active)
same,outcome,[3],inactive
same,outcome,[4],inactive
same,AC50,[5],50 µM (active)
same,AC50,[6],5.63 µM (active)
same,AC50,[7],4.99 µM (active)
same,AC50,[17],35 µM (active)
same,outcome,[8],inactive
same,outcome,[9],inactive
same,outcome,[10],inactive
same,outcome,[11],inactive
same,AC50,[12],19.4 µM (active)
same,outcome,[18],inactive
same,AC50,[13],1.84 µM (active)
same,outcome,[14],inactive
same,outcome,[15],inactive
COP(=O)(OC)C(O)C(Cl)(Cl)Cl (stereo not drawn),outcome,[1],inactive
same,outcome,[2],inactive
same,outcome,[4],inactive
same,outcome,[5],inactive
same,outcome,[6],inactive
same,outcome,[7],inactive
same,outcome,[8],inactive
same,outcome,[9],inactive
same,AC50,[10],0.12 µM (active)
same,outcome,[11],inactive
same,outcome,[12],inactive
same,outcome,[13],inactive
same,outcome,[14],inactive
same,outcome,[15],inactive
N#CSCSC#N,outcome,[1],inactive
same,AC50,[2],64.6 µM (active)
same,outcome,[3],inactive
same,outcome,[4],inactive
same,outcome,[5],inactive
same,AC50,[6],74.9 µM (active)
same,AC50,[7],83.2 µM (active)
same,AC50,[17],50 µM (active)
same,AC50,[8],75.2 µM (active)
same,AC50,[9],80.6 µM (active)
same,outcome,[10],inactive
same,AC50,[11],84.9 µM (active)
same,outcome,[12],inactive
same,AC50,[13],50 µM (active)
same,outcome,[14],inactive
same,outcome,[15],inactive
COP(=O)(OC)OC(Br)C(Cl)(Cl)Br (stereo not drawn),outcome,[1],inactive
same,outcome,[2],inactive
same,outcome,[3],inactive
same,outcome,[4],inactive
same,outcome,[5],inactive
same,outcome,[6],inactive
same,outcome,[7],inactive
same,AC50,[17],50 µM (active)
same,outcome,[9],inactive
same,outcome,[11],inactive
same,outcome,[12],inactive
same,outcome,[18],inactive
same,outcome,[13],inactive
same,outcome,[14],inactive
same,outcome,[15],inactive
